{
  "source": "PubChem BioAssay AID2546",
  "about": "(National Center for Advancing Translational Sciences (NCATS), 2010)",
  "note": "Out of some 310,000 compounds screened, about 11,000 (3.5%) were called active. Roughly 8% stayed inconclusive and do not appear here. The entries come from a sample that favours actives as a whole. Unmarked numbers belong to inactive results. The call rests on the fitted dose curve; in most records, active means well fitted inhibition curve with a large enough effect; inconclusive means small, poorly fitted or top-dose-only effect, or effect the other way; inactive means flat fitted curve, though single readings scatter. On the % scale 0 is the no-effect control and ±100 the full control effect; potency means the concentration at half of the fitted maximal effect.",
  "data": [
    {"assay": "VP16 counterscreen qHTS for inhibitors of ROR gamma transcriptional activity;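 further: Gal4-VP16 expression switched on by copper sulfate through the metallothionein promoter; nearly all actives have a fitted effect of over 50% in size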", "conditions": "Drosophila S2 Gal4-VP16 UAS-luciferase, luminescence, 20 h; series mostly up to 53.6 µM; activity, negative = inhibition: at the top concentration", "excerpt": "NIH Molecular Libraries Probe Production Network [MLPCN]\nNIH Chemical Genomics Center [NCGC]\nAssay Provider: Dan Littman, New York University\nThe retinoic acid-related orphan receptor (ROR) gamma is a transcription factor that has a central role in the differentiation of Th17 cells, a subset of T helper cells that secrete the inflammatory cytokines IL-17, IL-17F, and IL-22. Th17 cells have been implicated in graft versus host disease, autoimmune disease and asthma. ROR gamma is induced in naive T helper cells in the presence of TGF-beta combined with IL-6, IL-21, or IL-23, and thereafter directs the expression of the Th17 lineage cytokines. To identify nonspecific inhibitors, a Drosophila Schneider cell line was stably transfected with two vectors: a gene expressing a fusion of the Gal4 DNA binding domain and VP16 transactivation domain under the control of the metallothionine promoter and a Photinus luciferase reporter regulated by the Gal4 binding site enhancer, UAS. […] Small molecule inhibitors that inhibit components common to the RORgt and VP16 assays, such as the Gal4 DNA binding domain or the UAS luciferase reporter, will be active in both assays and thus scored as nonspecific.\nFor screening, 600 cells in 4 uL/well were dispensed into white solid 1536-well plates (Grenier) using a solenoid-based dispenser. Following transfer of 23 nL compound or DMSO vehicle by a pin tool, the plates were incubated 1 hr at ambient temperature, and 1 uL/well copper sulfate (700 uM final concentration) was added. The plates were centrifuged 15 s at 1000 RPM and incubated 20 hr at ambient temperature. After addition of 1.5 uL Photinus luciferase detection reagent, the plates were incubated 10 min at ambient temperature and then read by a ViewLux (Perkin Elmer) to detect luminescence.", "values": [
      {"smiles": "Fc1cc(F)c2nc(Nc3nc4c(F)cccc4s3)sc2c1", "Potency": "7.08 µM (active)"},
      {"smiles": "COc1ccc2nc(NC(=O)NC3CCCCC3)sc2c1", "activity, negative = inhibition": "-13.1% (inactive)"},
      {"smiles": "COc1ccc(C(=O)Nc2ncc3c(n2)-c2ccccc2CC3)cc1", "activity, negative = inhibition": "-1.61% (inactive)"},
      {"smiles": "Cc1ccc(NC(=S)NC2CCCC2)cc1", "Potency": "11.2 µM (active)"},
      {"smiles": "COC(=O)c1cc(NC(=O)c2cccnc2)ccc1N1CCOCC1", "activity, negative = inhibition": "3.64% (inactive)"},
      {"smiles": "CCOc1ccccc1/C=N/Nc1nc2ccccc2o1", "Potency": "7.08 µM (active)"},
      {"smiles": "O=C(CCc1nnc2ccc(NCc3ccccc3Cl)nn12)NCC1CCN(C2CCCC2)C1", "note": "(stereo not drawn)", "activity, negative = inhibition": "0.0006% (inactive)"},
      {"smiles": "COC(=O)c1cc(NC(=O)Cc2ccccc2[N+](=O)[O-])ccc1Cl", "activity, negative = inhibition": "-2.17% (inactive)"},
      {"smiles": "OC(COc1ccc2ccccc2c1)CN1CCOCC1", "note": "(stereo not drawn)", "activity, negative = inhibition": "-12.1% (inactive)"},
      {"smiles": "COC(=O)c1ccc2c(C(C)(C)O)c(C(C)(C)O)[nH]c2c1", "activity, negative = inhibition": "4.95% (inactive)"},
      {"smiles": "COC(=O)C(C)Oc1ccc2c(c1)O/C(=C\\c1cccc(Br)c1)C2=O", "note": "(stereo not drawn)", "activity, negative = inhibition": "-2.72% (inactive)"},
      {"smiles": "CCOc1c(Br)cc(/C=C2\\C(=O)N(CCC#N)N=C2C)cc1OC", "Potency": "11.2 µM (active)"},
      {"smiles": "O=C(Nc1cccc(Cl)c1N1CCOCC1)c1cccnc1", "activity, negative = inhibition": "6.12% (inactive)"},
      {"smiles": "COc1ccc(N2CCC(CNC(=S)Nc3c(C)cccc3C)C2)cc1", "note": "(stereo not drawn)", "Potency": "2.24 µM (active)"},
      {"smiles": "COC(=O)c1ccc(N2CCOCC2)c(NC(=O)c2ccc3c(c2)OCCO3)c1", "activity, negative = inhibition": "2.79% (inactive)"},
      {"smiles": "COc1cc(OC)c(OC)cc1/C=N/Nc1ncnc2c1[nH]c1ccc(C)cc12", "activity, negative = inhibition": "-5.33% (inactive)"},
      {"smiles": "CCC(=O)c1ccc(OCC(=O)Nc2ccc3nc(C)sc3c2)cc1", "activity, negative = inhibition": "-0.0332% (inactive)"},
      {"smiles": "O=C(Cc1ccccc1)NC(=S)Nc1ccc(N2CCCCC2)cc1", "Potency": "3.55 µM (active)"},
      {"smiles": "CCCC[C@]12Cc3cc(OC)c(OC)cc3C(O1)C1=C(CC3(CCCCC3)OC1=O)O2", "activity, negative = inhibition": "7.46% [at 10 µM]"},
      {"smiles": "S=C1SCN(CCN2CCOCC2)CN1Cc1ccccc1", "activity, negative = inhibition": "-3.69% (inactive)"},
      {"smiles": "COC1=C(N2CCOCC2)C(=O)c2ccccc2C1=O", "activity, negative = inhibition": "9.12% (inactive)"},
      {"smiles": "COc1ccc(NC(=O)CCCNC(=O)Cn2cnc3sc4c(c3c2=O)CCCC4)cc1OC", "activity, negative = inhibition": "-15.7% (inactive)"},
      {"smiles": "COc1cccc(CNC(=O)CCCC(=O)Nc2cccc([N+](=O)[O-])c2)c1", "activity, negative = inhibition": "-1.57% (inactive)"},
      {"smiles": "CCCS(=O)(=O)N1CCN=C1SCc1cccc(F)c1", "activity, negative = inhibition": "-4.15% (inactive)"},
      {"smiles": "Cc1ccccc1OCC(=O)Nc1nnc(S(=O)(=O)N2CCCC2)s1", "activity, negative = inhibition": "-0.118% (inactive)"},
      {"smiles": "Fc1cccc2ncnc(OCc3ccccc3)c12", "activity, negative = inhibition": "6.7% (inactive)"},
      {"smiles": "CNC(=O)C1CCN(S(=O)(=O)c2c(C)noc2/C=C/c2cccc(C)c2)CC1", "activity, negative = inhibition": "4.05% (inactive)"},
      {"smiles": "CCN1CCN(c2cc3nc(C)n(Cc4ccccc4)c(=O)c3cc2NC(=O)c2ccccc2F)CC1", "Potency": "11.2 µM (active)"},
      {"smiles": "COc1ccc2[nH]c3nc(SCC(=O)NC4CC4)nnc3c2c1", "activity, negative = inhibition": "-4.94% (inactive)"},
      {"smiles": "O=C(Cc1ccccc1F)NC1CCSc2ccccc21", "note": "(stereo not drawn)", "activity, negative = inhibition": "-6.64% (inactive)"},
      {"smiles": "COC(=O)N/N=C/c1cn(CCCOc2ccc(C)cc2)c2ccccc12", "Potency": "1 µM (active)"},
      {"smiles": "Cc1cc(Cl)ccc1C(=O)C1CCCN(C(=O)c2nonc2C)C1", "note": "(stereo not drawn)", "activity, negative = inhibition": "-0.528% (inactive)"},
      {"smiles": "COc1ccc(/C=N/Nc2ncnc3sc4c(c23)CCCC4)cc1O", "Potency": "4.47 µM (active)"},
      {"smiles": "COc1ccc2nc(Nc3nc(-c4ccncc4)cs3)sc2c1", "activity, negative = inhibition": "20.5% (inactive)"},
      {"smiles": "CCOc1ccc2nc(NC(=O)CSc3nc4c(c(=O)n(C)c(=O)n4C)n3CC)sc2c1", "activity, negative = inhibition": "-0.859% (inactive)"},
      {"smiles": "O=C(Nc1nnc(C2CC2)s1)c1ccccn1", "Potency": "4.47 µM (active)"},
      {"smiles": "COc1ccc(-c2noc(CNC(=O)C(C)Oc3ccccc3)n2)cc1", "note": "(stereo not drawn)", "activity, negative = inhibition": "0.666% (inactive)"},
      {"smiles": "COc1ccccc1NC(=O)CN(c1ccccc1OC)S(=O)(=O)c1ccccc1", "activity, negative = inhibition": "-0.747% (inactive)"},
      {"smiles": "Cc1nc2sc(C(c3ccco3)N3CCOCC3)c(O)n2n1", "note": "(stereo not drawn)", "activity, negative = inhibition": "-7.3% (inactive)"},
      {"smiles": "CCc1cccc(CC)c1NC(=S)Nc1ccc2cn[nH]c2c1", "activity, negative = inhibition": "-6.5% (inactive)"},
      {"smiles": "N#Cc1ccc(C(=O)Nc2nc(-c3cccs3)c(C(=O)C(F)(F)F)s2)cc1", "Potency": "3.16 µM (active)"},
      {"smiles": "CC(=O)Nc1ccc(NC(=O)C(C)OC(=O)c2ccccc2C(=O)c2ccc(Cl)c([N+](=O)[O-])c2)cc1", "note": "(stereo not drawn)", "activity, negative = inhibition": "-19.4% (inactive)"},
      {"smiles": "c1ccc2cc3c(NCCN4CCOCC4)ccnc3cc2c1", "Potency": "12.6 µM (active)"},
      {"smiles": "COc1ccc(S(=O)(=O)N(CC(=O)N/N=C/c2ccccc2C(=O)O)c2ccccc2OC)cc1", "activity, negative = inhibition": "-5.97% (inactive)"},
      {"smiles": "Cc1cc2cc(CNC(=O)c3ccc(S(=O)(=O)N4CCOCC4)cc3)ccc2[nH]1", "activity, negative = inhibition": "0.527% (inactive)"},
      {"smiles": "COc1ccc(NC(=O)CCNC(=O)Cn2cnc3sc4c(c3c2=O)CCCC4)cc1OC", "activity, negative = inhibition": "-3.23% (inactive)"},
      {"smiles": "Cc1occc(=O)c1OCc1ccc(F)cc1", "activity, negative = inhibition": "10.2% (inactive)"},
      {"smiles": "Nc1nc(-c2ccccc2)cc(-c2ccccc2)n1", "activity, negative = inhibition": "27.7% (inactive)"},
      {"smiles": "O=C(Nc1cccc(-c2cscn2)c1)C1CCN(Cc2ccsc2)CC1", "activity, negative = inhibition": "-12.3% (inactive)"},
      {"smiles": "N#CNC1=NCN(CCc2ccccc2)CN1", "activity, negative = inhibition": "7.1% (inactive)"},
      {"smiles": "O=C(NCCNc1ccc([N+](=O)[O-])cc1Cl)c1ccccc1F", "activity, negative = inhibition": "2.95% (inactive)"},
      {"smiles": "CC(C)OCCCNC(=O)c1cc(Sc2ccc(F)cc2)nc2ccccc12", "activity, negative = inhibition": "-8.81% (inactive)"},
      {"smiles": "Cc1onc(-c2ccccc2)c1C(=O)Nc1ccccc1C#N", "activity, negative = inhibition": "-0.818% (inactive)"}
    ]}
  ]
}
